Source: paper PMC11062922 (Nature Chemical Biology, 2023)
Where two headings read alike, the source gives them in different places.

Tests used:
AAK1 = test system: AAK1; set-up: species or system human, MV4-11 + K-562 + COLO205 + SK-N-BE2 + OVCAR-8; conditions: read-out: apparent Kd, n = 1
Q6ZSR9 = Q6ZSR9 (human, UniProt Q6ZSR9); set-up: species or system MV4-11 + K-562 + COLO205 + SK-N-BE2 + OVCAR-8; conditions: read-out: apparent Kd, n = 1
BMP2K = test system: BMP2K; set-up: species or system human, MV4-11 + K-562 + COLO205 + SK-N-BE2 + OVCAR-8; conditions: read-out: apparent Kd, n = 1
CLK1 = test system: CLK1; set-up: species or system human, MV4-11 + K-562 + COLO205 + SK-N-BE2 + OVCAR-8; conditions: read-out: apparent Kd; compound concentrations:100 nM and 1000 nM (sheet 'Samples'); n = 1
CSNK2A1;CSNK2A3 = test system: CSNK2A1;CSNK2A3; set-up: species or system human, MV4-11 + K-562 + COLO205 + SK-N-BE2 + OVCAR-8; conditions: read-out: apparent Kd; compound concentrations:100 nM and 1000 nM (sheet 'Samples'); n = 1
CSNK2A2 = test system: CSNK2A2; set-up: species or system human, MV4-11 + K-562 + COLO205 + SK-N-BE2 + OVCAR-8; conditions: read-out: apparent Kd; compound concentrations:100 nM and 1000 nM (sheet 'Samples'); n = 1
FLT4 = test system: FLT4; set-up: species or system human, MV4-11 + K-562 + COLO205 + SK-N-BE2 + OVCAR-8; conditions: read-out: apparent Kd; compound concentrations:100 nM and 1000 nM (sheet 'Samples'); n = 1
GAK = test system: GAK; set-up: species or system human, MV4-11 + K-562 + COLO205 + SK-N-BE2 + OVCAR-8; conditions: read-out: apparent Kd; compound concentrations:100 nM and 1000 nM (sheet 'Samples'); n = 1
GSK3A = test system: GSK3A; set-up: species or system human, MV4-11 + K-562 + COLO205 + SK-N-BE2 + OVCAR-8; conditions: read-out: apparent Kd; compound concentrations:100 nM and 1000 nM (sheet 'Samples'); n = 1
GSK3B = test system: GSK3B; set-up: species or system human, MV4-11 + K-562 + COLO205 + SK-N-BE2 + OVCAR-8; conditions: read-out: apparent Kd; compound concentrations:100 nM and 1000 nM (sheet 'Samples'); n = 1
PAK4 = test system: PAK4; set-up: species or system human, MV4-11 + K-562 + COLO205 + SK-N-BE2 + OVCAR-8; conditions: read-out: apparent Kd; compound concentrations:100 nM and 1000 nM (sheet 'Samples'); n = 1
PKN3 = test system: PKN3; set-up: species or system human, MV4-11 + K-562 + COLO205 + SK-N-BE2 + OVCAR-8; conditions: read-out: apparent Kd; compound concentrations:100 nM and 1000 nM (sheet 'Samples'); n = 1
RET = test system: RET; set-up: species or system human, MV4-11 + K-562 + COLO205 + SK-N-BE2 + OVCAR-8; conditions: read-out: apparent Kd; compound concentrations:100 nM and 1000 nM (sheet 'Samples'); n = 1
SIK2 = test system: SIK2; set-up: species or system human, MV4-11 + K-562 + COLO205 + SK-N-BE2 + OVCAR-8; conditions: read-out: apparent Kd; compound concentrations:100 nM and 1000 nM (sheet 'Samples'); n = 1
CLK4 = test system: CLK4; set-up: species or system human, MV4-11 + K-562 + COLO205 + SK-N-BE2 + OVCAR-8; conditions: read-out: apparent Kd; compound concentrations:100 nM and 1000 nM (sheet 'Samples'); n = 1
PKN1 = test system: PKN1; set-up: species or system human, MV4-11 + K-562 + COLO205 + SK-N-BE2 + OVCAR-8; conditions: read-out: apparent Kd; compound concentrations:100 nM and 1000 nM (sheet 'Samples'); n = 1
[1] = compound concentrations:100 nM and 1000 nM (sheet 'Samples')

Sequence of Q6ZSR9 (Q6ZSR9 whole entry, looked up): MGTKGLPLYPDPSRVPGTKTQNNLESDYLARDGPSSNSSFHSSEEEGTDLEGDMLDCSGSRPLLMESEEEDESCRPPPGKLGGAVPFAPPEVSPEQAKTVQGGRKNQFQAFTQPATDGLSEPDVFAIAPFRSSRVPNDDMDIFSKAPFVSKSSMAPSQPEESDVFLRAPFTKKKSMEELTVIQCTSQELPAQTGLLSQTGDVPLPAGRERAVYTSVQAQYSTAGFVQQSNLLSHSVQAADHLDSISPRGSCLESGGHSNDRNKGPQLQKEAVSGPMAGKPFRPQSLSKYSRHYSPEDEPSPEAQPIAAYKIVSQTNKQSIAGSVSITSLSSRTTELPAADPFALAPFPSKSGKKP

COc1cc(Nc2nccc(N3CCC(NC(=O)c4cccc(NC(C)=O)c4)C3)n2)cc(OC)c1OC (centres unmarked) [GSK1379754A] was tested. Which potency estimated from few doses (AAK1; compound concentrations: 100 nM and 1000 nM (sheet 'Samples'), CATDS: 0.175205708840038) did it give?
The potency estimated from few doses was 410 nM.

And the potency estimated from few doses (Q6ZSR9; compound concentrations: 100 nM and 1000 nM (sheet 'Samples'), CATDS: 0.171045295105965)?
The potency estimated from few doses was 426 nM.

With CC(=O)N[C@@H](Cc1ccc(OP(=O)(O)O)cc1)C(=O)N[C@H]1CCC(=O)N2CCC[C@@H](C(=O)NCc3ccc(Cl)cc3)N2C1=O [RO0325308-000] as the compound, how does the potency estimated from few doses (AAK1; [1]) read?
Its potency estimated from few doses is 737 nM.

And the potency estimated from few doses (BMP2K; [1])?
The potency estimated from few doses was 1480 nM.

What about the potency estimated from few doses (CLK1) of the same compound?
Its potency estimated from few doses is 60.4 nM.

What about the potency estimated from few doses (CSNK2A1;CSNK2A3) of the same compound?
Its potency estimated from few doses is 1430 nM.

What about the potency estimated from few doses (CSNK2A2) of the same compound?
The potency estimated from few doses was 1780 nM.

And the potency estimated from few doses (FLT4)?
Its potency estimated from few doses is 28.4 nM.

What about the potency estimated from few doses (GAK) of the same compound?
The potency estimated from few doses was 59.4 nM.

And the potency estimated from few doses (GSK3A)?
Its potency estimated from few doses is 59 nM.

And the potency estimated from few doses (GSK3B)?
The potency estimated from few doses was 60.7 nM.

And the potency estimated from few doses (PAK4)?
The potency estimated from few doses was 1170 nM.

And the potency estimated from few doses (PKN3)?
Its potency estimated from few doses is 152 nM.

What about the potency estimated from few doses (Q6ZSR9; [1]) of the same compound?
Its potency estimated from few doses is 1030 nM.

And the potency estimated from few doses (RET)?
Its potency estimated from few doses is 876 nM.

And the potency estimated from few doses (SIK2)?
Its potency estimated from few doses is 943 nM.

NC(=O)c1cc(-c2ccccc2)cc2c(C3CCNCC3)c[nH]c12 [GSK301362A] was tested. Which potency estimated from few doses (AAK1; [1]) did it give?
Its potency estimated from few doses is 1980 nM.

What does the source list for Cc1n[nH]c2cc(Nc3ccnc(Nc4cccc(CN5CCOCC5)c4)n3)ccc12 [GW682569X]?
potency estimated from few doses (AAK1; compound concentrations: 100 nM and 1000 nM (sheet 'Samples'), CATDS: 0.12351757147220301): 729 nM; potency estimated from few doses (BMP2K; compound concentrations: 100 nM and 1000 nM (sheet 'Samples'), CATDS: 0.100079515212571): 1250 nM; potency estimated from few doses (Q6ZSR9; compound concentrations: 100 nM and 1000 nM (sheet 'Samples'), CATDS: 0.10935758268406801): 981 nM

CCn1c(-c2cccnc2O)nc2cnccc21 [SB-736715] was tested. Which potency estimated from few doses (AAK1; compound concentrations: 100 nM and 1000 nM (sheet 'Samples'), CATDS: 1.3866746573900799E-2) did it give?
Its potency estimated from few doses is 1530 nM.

For Cc1ccccc1C1=C(c2cn(C)c3ccccc23)C(=O)NC1=O [RO0317612-000], which potency estimated from few doses (AAK1; compound concentrations: 100 nM and 1000 nM (sheet 'Samples'), CATDS: 0.12392874635964) is on record?
Its potency estimated from few doses is 1650 nM.

With CS(=O)(=O)CCn1c(=O)c(Oc2ccc(F)cc2F)cc2cnc(NC3CCOCC3)nc21 [RO5027956-000] as the compound, how does the potency estimated from few doses (AAK1; [1]) read?
Its potency estimated from few doses is 968 nM.

And the potency estimated from few doses (BMP2K; [1])?
The potency estimated from few doses was 1020 nM.

What about the potency estimated from few doses (CLK1) of the same compound?
The potency estimated from few doses was 1120 nM.

And the potency estimated from few doses (CLK4)?
Its potency estimated from few doses is 1240 nM.

What about the potency estimated from few doses (CSNK2A1;CSNK2A3) of the same compound?
The potency estimated from few doses was 1100 nM.

What about the potency estimated from few doses (CSNK2A2) of the same compound?
Its potency estimated from few doses is 1530 nM.

And the potency estimated from few doses (FLT4)?
The potency estimated from few doses was 1390 nM.

What about the potency estimated from few doses (GAK) of the same compound?
Its potency estimated from few doses is 422 nM.

What about the potency estimated from few doses (GSK3A) of the same compound?
The potency estimated from few doses was 592 nM.

What about the potency estimated from few doses (GSK3B) of the same compound?
The potency estimated from few doses was 601 nM.

And the potency estimated from few doses (PAK4)?
Its potency estimated from few doses is 1270 nM.

What about the potency estimated from few doses (PKN1) of the same compound?
Its potency estimated from few doses is 1540 nM.

What about the potency estimated from few doses (PKN3) of the same compound?
Its potency estimated from few doses is 1230 nM.

What about the potency estimated from few doses (Q6ZSR9; [1]) of the same compound?
Its potency estimated from few doses is 932 nM.

And the potency estimated from few doses (RET)?
The potency estimated from few doses was 823 nM.

And the potency estimated from few doses (SIK2)?
Its potency estimated from few doses is 1100 nM.
